Bioassay records from PubChem BioAssay.
Pf growth 96h: Primary qHTS for delayed death inhibitors of the malarial parasite plastid, 96 hour incubation; P. falciparum luciferase reporter growth, 96 h; Potency, µM (highest dose often 28.7 µM), actives largely listed as inhibitors; 6.9% of 320,000 active
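Erythrocytes infected with luciferase-expressing P. falciparum were dispensed at 2% hematocrit and 0.05% parasitemia (final), then incubated with compounds 96 hours at 37 C in 5% CO2. Luminescence after detection reagent addition reported growth.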
LmPK inh: qHTS Assay for Inhibitors of Leishmania Mexicana Pyruvate Kinase (LmPK). Potency, µM (highest dose often 57.5 µM), usual class: inhibitors. purified LmPK, Kinase-Glo ATP luminescence, 1 h. AID 1721, 2009. 0.37% of 290,000 active. Q27686
Target sequence (Q27686 whole entry, looked up): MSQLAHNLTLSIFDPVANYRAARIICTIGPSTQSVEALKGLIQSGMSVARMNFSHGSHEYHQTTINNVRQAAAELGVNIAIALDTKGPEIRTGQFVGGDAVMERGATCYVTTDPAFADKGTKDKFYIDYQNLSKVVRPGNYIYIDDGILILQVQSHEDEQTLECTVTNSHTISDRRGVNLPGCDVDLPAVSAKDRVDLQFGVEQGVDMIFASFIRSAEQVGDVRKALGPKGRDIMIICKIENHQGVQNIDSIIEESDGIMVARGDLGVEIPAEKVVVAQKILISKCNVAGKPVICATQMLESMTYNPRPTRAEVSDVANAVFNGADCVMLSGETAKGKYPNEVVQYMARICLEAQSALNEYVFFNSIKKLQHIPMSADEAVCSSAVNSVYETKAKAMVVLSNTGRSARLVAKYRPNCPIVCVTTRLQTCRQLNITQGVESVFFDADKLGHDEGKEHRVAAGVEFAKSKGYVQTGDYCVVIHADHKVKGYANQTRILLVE
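In 50 mM imidazole pH 7.2 with 7 mM MgCl2, LmPK (0.1 nM) turned over PEP (0.5 mM) and ADP (0.1 mM) for 1 h at room temperature. Luciferase read-out of ATP.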
CHX counter: Cycloheximide Counterscreen for Small Molecule Inhibitors of Shiga Toxin | cell reporter, cycloheximide protein synthesis inhibition counterscreen | max response, % | 12% of 300,000 active; in the data active = max response mostly above about 13%, no sharp cut-off; inactive = mostly below about 14%; also: read at 38.3 µM for the half of the compounds with a filed dose
Pf growth 48h: Primary qHTS for delayed death inhibitors of the malarial parasite plastid, 48 hour incubation; P. falciparum luciferase growth in erythrocytes, 48 h; Potency, µM (titrated, usually from 28.7 µM), hits mostly inhibitors; 5.9% of 310,000 active
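Parasite viability was followed by luminescence of a genomically integrated firefly luciferase. Cultures held 0.1% parasitemia at 2% hematocrit (final), incubated under 5% CO2 at 37 C.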
Shiga toxin inh: A qHTS for Small Molecule Inhibitors of Shiga Toxin; Vero cells, Shiga toxin protein synthesis inhibition reporter; 9.2% of 290,000 active; inhibition, % at 38.7 µM; in the data active = inhibition mostly above about 28%, no sharp cut-off; inactive = mostly below about 43%
Large screens that a line does not name were inactive. Hits are enriched below; roughly 22% of the tested compounds scored in any of these assays. Unless noted, calls follow the shape of the dose curve; as a rule, active = well fitted inhibition curve with a large enough effect; inconclusive = small, poorly fitted or top-dose-only effect, or another doubt; inactive = no such curve, though single readings can be large or run the other way.

COc1ccc(N(Cc2ccccc2)S(=O)(=O)c2cc(C(=O)O)ccc2Cl)cc1	Pf growth 96h inconclusive
COc1cc(-c2nc(=S)[nH][nH]2)cc(OC)c1OC	none
O=C(CN1C(=O)c2cccc([N+](=O)[O-])c2C1=O)NCc1ccccc1	none (no result: Pf growth 48h)
Cc1ccccc1-c1nc(C#N)c(N2CCCCC2)o1	none (no result: Pf growth 48h)
Cc1ccc(C(=O)Nc2ccc(S(=O)(=O)NC3=NCCCCC3)cc2)c(C)c1	Pf growth 96h inconclusive (no result: LmPK inh, CHX counter, Shiga toxin inh)
O=C(Nc1ccccc1C(=O)N1CCOCC1)c1cccnc1	none (no result: Pf growth 96h)
Cc1nn(C)cc1/C=C/C(=O)c1ccc(O)cc1	CHX counter 38.0, Shiga toxin inh 39.7
C#Cc1ccc([C@H]2C=C(C(=O)N3CCN(Cc4ccc5c(c4)OCO5)CC3)O[C@@H](OCc3ccc(CO)cc3)C2)cc1	Pf growth 96h 3.3µM, Pf growth 48h inconclusive
Cc1sc(NC(=O)c2cccnc2)nc1-c1ccccc1	Pf growth 96h inconclusive, Pf growth 48h inconclusive
CSc1ncccc1C(=O)OCC(=O)c1[nH]c(C)c(C(C)=O)c1C	none (no result: LmPK inh, CHX counter, Shiga toxin inh)
Cc1nc(Cl)sc1C(=O)Nc1ccc(C(C)(C)C)cc1	CHX counter 50, Shiga toxin inh 91
Fc1ccc(CNCCc2ccccc2)cc1	none
O=C(Nc1cc(S(=O)(=O)Nc2ccc(Cl)cc2)ccc1N1CCCCC1)c1ccc(F)cc1Cl	Pf growth 96h 6.6µM, Pf growth 48h inconclusive
CCOC(=O)C1=C(CN2CCN(C(=O)c3ccco3)CC2)NC(=O)NC1c1ccc(OC)cc1 (stereo not given)	Pf growth 48h inconclusive
O=CN(/C=C1\Sc2ccccc2C1=O)Cc1ccccc1	CHX counter 40.0, Shiga toxin inh 67.2 (no result: Pf growth 96h)
CCN(CCn1cccn1)C(=O)CCc1nnc(-c2ccccc2)o1	Pf growth 96h inconclusive, CHX counter 37, Pf growth 48h inconclusive, Shiga toxin inh 57
Cc1ccc(NC(=O)CCCCCN2C(=O)[C@@H]3Cc4ccccc4CN3C2=O)c(C)c1	Pf growth 96h inconclusive, Pf growth 48h inconclusive
Cc1ccc(-c2ccc(/C=C/C(=O)c3ccccc3)o2)cc1	CHX counter 26
O=C(c1ccc2c(c1)N(Cc1ccc(F)cc1)CCS2)N1CCOCC1	Pf growth 96h 10µM
Cc1c(C(=O)N(C)CC(=O)Nc2cccc(F)c2)oc2c(Cl)cccc12	Pf growth 96h 1.47µM, Pf growth 48h 2.62µM (no result: LmPK inh, CHX counter, Shiga toxin inh)
CC(C)NC(=O)CCCc1ccccc1	CHX counter 26.7, Shiga toxin inh 58.2
CCN(CC)S(=O)(=O)c1cccc(C(=O)N[C@H](C(=O)Nc2nc3ccccc3s2)C(C)C)c1	Pf growth 96h inconclusive, CHX counter 17
Cc1cc(C)n(-c2ccc(Cl)c(C(=O)O)c2)n1	CHX counter 44.0
O=C(NCc1ccccc1)c1cncc(Br)c1	none
CCOC(=O)Cc1csc(NC(=O)CN2CCCCC2)n1	Pf growth 96h inconclusive
C=CCOc1c(Br)cc(/C=N/Nc2ccc(C(=O)O)cc2)cc1OCC	CHX counter 79, Shiga toxin inh active
COc1cc(NC(=O)c2cc(-n3cnnc3)ccc2Cl)cc(OC)c1	Pf growth 96h 13.1µM
Cc1cc(NC(=O)c2cccc(C(=O)Nc3cc(C)on3)n2)no1	none
CCC(=O)Nc1nnc(CCc2ccccc2)s1	CHX counter 13
C1CSC2(N1)C1CC3CC2CC(C1)C31NCCS1 (stereo not given)	Pf growth 96h inconclusive
Cc1oc2c(CN3CCOCC3)c(O)ccc2c(=O)c1-c1ccc(Br)cc1	Pf growth 96h 13µM, Pf growth 48h 4.1µM
O=C(CSc1nnnn1-c1ccc(F)cc1)Nc1ccccc1F	Pf growth 96h 8.28µM
CC(=O)c1sc(NC(=O)c2c(F)cccc2F)nc1-c1ccccc1	none
Cc1cc(C)cc(NC(=O)Nc2ccc3ccccc3n2)c1	none
COc1ccc(C(=O)N/C(=C/c2cccnc2)C(=O)N2CCN(C)CC2)cc1OC	Pf growth 96h inconclusive
CCOc1cc(N2CCOCC2)c(OCC)cc1NC(=O)c1nn(CC)c(=O)c2ccccc12	Pf growth 96h 2.62µM, Pf growth 48h 10.4µM (no result: LmPK inh, CHX counter, Shiga toxin inh)
Cc1ccc(C)c(CN2CCCN(Cc3cc(C)ccc3C)S2(=O)=O)c1	none
O=C(O)c1ccc(Nc2nc(-c3cccnc3)cs2)cc1O	none
CC1Cc2cc(/C(O)=C3/C(=O)C(=O)N(CCCn4ccnc4)C3c3ccc(Br)cc3)ccc2O1 (stereo not given)	none
Cc1ccc2cc3cc(C(=O)NCCN4CCOCC4)oc3nc2c1	Pf growth 96h inconclusive, Pf growth 48h inconclusive
CC1=CC(C)C(/C=N/N=C(N)N)C(C)C1 (stereo not given)	Pf growth 96h 2.9µM, Pf growth 48h 12µM
Cc1ccc2c(c1)sc(-c1ccc(N(C)C)cc1)[n+]2C	Pf growth 96h inconclusive, CHX counter 77.2, Shiga toxin inh active
N=c1c2c(ncn1Cc1ccco1)Oc1c(ccc3ccccc13)C2c1ccccc1 (stereo not given)	Pf growth 96h inconclusive, CHX counter 23.3, Pf growth 48h 14.7µM, Shiga toxin inh 17.6
C/C(=N\O)C(C)(C)Nc1cccc(Br)c1	none
C=CCOc1ccc(CN(C)C(=O)CNC(=O)c2ccc(-c3ccccc3)cc2)cc1	Pf growth 48h 13.1µM
COc1ccccc1C(=O)Nc1ccc2c(c1)nc(CN1CCCCC1)n2C	Pf growth 48h inconclusive
CCCCNC(=O)c1nnn(-c2ccccc2)c1N	Pf growth 96h inconclusive, CHX counter 27, Shiga toxin inh 49
C=CCc1cc(/C=N/n2cnnc2)cc(OCC)c1O	Pf growth 96h 8.3µM, Pf growth 48h inconclusive
COc1ccc(/C=N/NC(=S)Nc2ccccc2)cc1COc1ccc(F)cc1F	Pf growth 96h inconclusive, Pf growth 48h inconclusive
O=C1c2ccccc2C(Nc2ccc(S(=O)(=O)N3CCOCC3)cc2)N1c1ccccn1 (stereo not given)	Pf growth 96h 7.4µM (no result: Pf growth 48h)
CCn1cc(CCCC(=O)NCc2cccnc2)c2ccccc21	none
COc1ccc(CCC(=O)Nc2ncc(C)s2)cc1	CHX counter 16.9, Shiga toxin inh 35.3
CCCCn1c(N)c(N(CCOC)C(=O)c2cccc(S(=O)(=O)N(C)c3ccc(C)cc3)c2)c(=O)[nH]c1=O	Pf growth 96h 9.3µM, Pf growth 48h 6.6µM (no result: LmPK inh, CHX counter, Shiga toxin inh)
COc1ccc(N2CCN(C3CCCN(C(=O)CN4CCOC4=O)C3)CC2)cc1 (stereo not given)	none
